Source: PubChem BioAssay (NCI)
The panel holds about 83,000 compounds, 20% with a hit somewhere; the sample as a whole holds those more often.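 Values shown are percent growth following 48 h exposure of cells in 96-well plates to a single concentration of compound; below 10 was considered active.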

Key:
Experiment in all cases: NCI-60 one-dose screen, 48 h (100 = growth as untreated, 0 = no growth, -100 = all killed)
Conditions in all cases: 10 µM unless noted
NCI-H23 lung = test system: NCI-H23 lung
NCI-H226 lung = test system: NCI-H226 lung
NCI-H322M lung = test system: NCI-H322M lung
HOP-62 NSCLC = test system: HOP-62 NSCLC
NCI-H460 lung = test system: NCI-H460 lung
HOP-92 NSCLC = test system: HOP-92 NSCLC
NCI-H522 lung = test system: NCI-H522 lung
A549/ATCC NSCLC = test system: A549/ATCC NSCLC
786-0 renal = test system: 786-0 renal
COLO 205 colon = test system: COLO 205 colon
DU-145 prostate = test system: DU-145 prostate
K-562 leukemia = test system: K-562 leukemia
MALME-3M melanoma = test system: MALME-3M melanoma
MDA-MB-231 breast = test system: MDA-MB-231 breast
RXF 393 renal = test system: RXF 393 renal
SF-268 CNS = test system: SF-268 CNS
SF-295 CNS = test system: SF-295 CNS
SF-539 CNS = test system: SF-539 CNS
UACC-257 melanoma = test system: UACC-257 melanoma
M14 melanoma = test system: M14 melanoma

Measured: growth

COc1ccc(Nc2nc(N)nc3c2CCc2occc2-3)cc1
inactive: NCI-H23 lung 92.4% | NCI-H226 lung 97.1% | NCI-H322M lung 95.3% | HOP-62 NSCLC 98.4% | NCI-H460 lung 108% | HOP-92 NSCLC 99.6% | NCI-H522 lung 76.9% | A549/ATCC NSCLC 103% | 786-0 renal 95.5% | COLO 205 colon 116% | DU-145 prostate 102% | K-562 leukemia 92.4% | MALME-3M melanoma 110% | MDA-MB-231 breast 99.5% | RXF 393 renal 114% | SF-268 CNS 100% | SF-295 CNS 86.2% | SF-539 CNS 96.8% | UACC-257 melanoma 108% | M14 melanoma 93.6%

O=CNc1cc(Cl)cc(Cl)c1
inactive: NCI-H23 lung 102% | NCI-H226 lung 102% | NCI-H322M lung 104% | HOP-62 NSCLC 102% | NCI-H460 lung 104% | HOP-92 NSCLC 106% | NCI-H522 lung 95.4% | A549/ATCC NSCLC 102% | 786-0 renal 104% | COLO 205 colon 107% | DU-145 prostate 109% | K-562 leukemia 97.5% | MALME-3M melanoma 103% | MDA-MB-231 breast 85.6% | RXF 393 renal 113% | SF-268 CNS 106% | SF-295 CNS 102% | SF-539 CNS 100% | UACC-257 melanoma 97.4% | M14 melanoma 103%

C=C(C)[C@@H]1CC[C@]2(C(=O)NCC(=O)OC)CC[C@]3(C)[C@H](CC[C@@H]4[C@@]5(C)Cc6c([nH]c7ccccc67)C(C)(C)[C@@H]5CC[C@]43C)[C@@H]12
inactive: NCI-H23 lung 68.6% | NCI-H226 lung 63.5% | NCI-H322M lung 85.8% | HOP-62 NSCLC 82.8% | NCI-H460 lung 74.6% | HOP-92 NSCLC 91.1% | NCI-H522 lung 60.5% | A549/ATCC NSCLC 60.7% | 786-0 renal 75% | COLO 205 colon 86.1% | DU-145 prostate 83.8% | K-562 leukemia 44.9% | MALME-3M melanoma 93.9% | MDA-MB-231 breast 82.2% | RXF 393 renal 76% | SF-268 CNS 74.7% | SF-295 CNS 76.7% | SF-539 CNS 85.1% | UACC-257 melanoma 75.7% | M14 melanoma 89.5%

N#CC1=C(N)Oc2c(ccc3ccccc23)C1c1ccc([N+](=O)[O-])cc1 (stereo not drawn)
inactive: NCI-H23 lung 79.1% | NCI-H226 lung 66.7% | NCI-H322M lung 95.2% | HOP-62 NSCLC 73.3% | NCI-H460 lung 69.8% | HOP-92 NSCLC 93.4% | NCI-H522 lung 57.5% | A549/ATCC NSCLC 73% | 786-0 renal 102% | COLO 205 colon 105% | DU-145 prostate 89.6% | K-562 leukemia 21.4% | MALME-3M melanoma 84.3% | MDA-MB-231 breast 61.4% | RXF 393 renal 101% | SF-268 CNS 79.6% | SF-295 CNS 75.6% | SF-539 CNS 87.8% | UACC-257 melanoma 94.7%

Cc1cc(C)n(Nc2nc3ccccc3[nH]c2=O)c(=O)c1C#N
inactive: NCI-H23 lung 89.8% | NCI-H226 lung 89% | NCI-H322M lung 100% | HOP-62 NSCLC 93% | NCI-H460 lung 100% | HOP-92 NSCLC 76.2% | NCI-H522 lung 93.3% | A549/ATCC NSCLC 96.9% | 786-0 renal 96.5% | COLO 205 colon 113% | DU-145 prostate 101% | K-562 leukemia 94.3% | MALME-3M melanoma 91.7% | MDA-MB-231 breast 80.6% | RXF 393 renal 97.9% | SF-268 CNS 92.9% | SF-295 CNS 95.6% | SF-539 CNS 87.2% | UACC-257 melanoma 97.6% | M14 melanoma 98.8%

CCCCCCCCCCCC(=O)C(CCCCCCCCCC)C(=O)Nc1ccccc1 (stereo not drawn)
inactive: NCI-H23 lung 95.8% | NCI-H226 lung 97.1% | NCI-H322M lung 90.6% | HOP-62 NSCLC 96.8% | NCI-H460 lung 111% | HOP-92 NSCLC 102% | NCI-H522 lung 89.4% | A549/ATCC NSCLC 91.2% | 786-0 renal 107% | COLO 205 colon 108% | DU-145 prostate 104% | K-562 leukemia 104% | MALME-3M melanoma 105% | MDA-MB-231 breast 91.2% | RXF 393 renal 116% | SF-268 CNS 104% | SF-295 CNS 102% | SF-539 CNS 98.2% | UACC-257 melanoma 92.9% | M14 melanoma 103%

CCCN=C(N)c1ccc(NC(=O)c2ccc(C(=O)Nc3ccc(C(N)=NCCC)cc3)cc2)cc1
inactive: NCI-H23 lung 93.1% | NCI-H226 lung 73.4% | NCI-H322M lung 96.2% | HOP-62 NSCLC 86.2% | NCI-H460 lung 99.1% | HOP-92 NSCLC 88.6% | NCI-H522 lung 95% | A549/ATCC NSCLC 97.4% | 786-0 renal 98.7% | COLO 205 colon 70.5% | DU-145 prostate 107% | K-562 leukemia 91% | MALME-3M melanoma 88.1% | MDA-MB-231 breast 96.6% | RXF 393 renal 96.5% | SF-268 CNS 95.8% | SF-295 CNS 90.3% | SF-539 CNS 92.8% | UACC-257 melanoma 101% | M14 melanoma 98.4%

NNC(=O)/C(=C\c1ccc([N+](=O)[O-])cc1)CC(=O)c1ccc(Cl)c(Cl)c1
inactive: NCI-H23 lung 91.6% | NCI-H226 lung 69.2% | NCI-H322M lung 84.3% | HOP-62 NSCLC 83.3% | NCI-H460 lung 90.5% | HOP-92 NSCLC 103% | NCI-H522 lung 77.2% | A549/ATCC NSCLC 78.9% | 786-0 renal 92.9% | COLO 205 colon 100% | DU-145 prostate 88.7% | K-562 leukemia 88.8% | MALME-3M melanoma 94.3% | MDA-MB-231 breast 89% | RXF 393 renal 97.8% | SF-268 CNS 65.1% | SF-295 CNS 93.6% | SF-539 CNS 98.1% | UACC-257 melanoma 91.1%
